{"source": "PubChem BioAssay (NCATS)", "note": "Results filed as inconclusive are left out. Unmarked numbers belong to inactive results. Calls come from the whole dose curve; as a rule, active = well fitted cell-killing curve with a large enough effect; inconclusive = small, poorly fitted or top-dose-only effect, or effect the other way; inactive = flat fitted curve, though single readings scatter.", "data": [{"assay": "MultiTox-Fluor Cytotoxicity Assay - LYMP1-001 - Dead Cells (AID 946);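 note: cells exposed to compound for 16 h; 0% = DMSO and 100% = tetraoctylammonium bromide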", "details": "LYMP1-001 lymphoblastoid cells, dead-cell protease fluorescence; series mostly up to 92.2 µM; cytotoxicity (dead cells): at the top concentration", "description": "NIH Chemical Genomics Center [NCGC]\nNIH Molecular Libraries Screening Centers Network [MLSCN]\nNational Institutes of Environmental Health Sciences [NIEHS]\nNational Toxicology Program [NTP]\nWe have developed a 1536-well cell-based assay for quantitative high throughput screening (qHTS) against a number of cell lines to determine in vitro cytotoxicity of small molecules. This particular assay uses a human lymphoblastoid cell line (LYMP1-001) purchased from Coriell Institute for Medical Research.\nNCGC Assay Protocol Summary:\nThe MultiTox-Fluor Cytotoxicity Assay (Promega) is a homogeneous method to simultaneously measure the relative number of live and dead cells in culture by detecting changes in cell membrane integrity. There are two fluorogenic peptide substrates in the assay reagent. Viable cells are determined when the cell-permeant substrate (GF-AFC) enters the cell and is cleaved by protease from live cells resulting in liberated fluorophore. This live-cell protease activity restricted to viable cells is proportional to cell number. The dead cells are determined by using fluorogenic cell-impermeant peptide substrate (bis-AAF-R110) which cleaved by dead cell proteases leaking from damaged cell membrane.\nUsing the MultiTox-Fluor Cytotoxicity Assay, the relative number of dead cells was measured in the lymphoblastoid cell line with complete culture medium following compound treatment for 16 hours. The assay was performed in opaque black Kalypsys 1536-well plates. In the screen, tetraoctylammonium bromide was used as positive control. Library compounds were measured for their ability to cause acute toxicity in the cell line, as reflected by an increase in dead cell protease activity, in a concentration-dependent manner. Data were normalized to the controls for basal activity (DMSO only) and 100% stimulation (15 uM tetraoctylammonium bromide). AC50 values were determined from concentration-response data modeled with the standard Hill equation.\nqHTS protocol for MultiTox-Fluor Cytotoxicity assay\n[Step] [Parameter] [Value] [Description]\n1. Reagent; 5 uL; 2500 lymphoblastoid cells/well\n2. Time; 5 hr; 37 C incubation\n4. Controls; 23 nL; Tetraoctylammonium bromide 6.4pM to 92 uM\n5. Time; 16 hr; 37 C incubation\n6. Reagent; 5 uL; MuliTox-Fluor Assay reagent\n7. Time; 60 min; Room Temperature\n8. Detection; dead-cell fluorescence (Ex/Em=485/520); EnVision plate reader\nKeywords: cytotoxicity, lymphoblastoid cell line, fluorescence, NTPHTS, NTPHTS_NCGC, NIEHS, EPA, DSSTox, MLSMR, MLSCN, NIH Roadmap, qHTS, NCGC", "units": {"cytotoxicity (dead cells)": "%"}, "values": [{"smiles": "O=C(Cc1ccccc1)OCc1ccccc1", "cytotoxicity (dead cells)": -3.6}, {"smiles": "O=C(O)CBr", "cytotoxicity (dead cells)": 5.07}, {"smiles": "ClCCOCCCl", "cytotoxicity (dead cells)": -5.26}, {"smiles": "Cc1ccc(N)c(N)c1", "cytotoxicity (dead cells)": 12.4}, {"smiles": "N#CCCC#N", "cytotoxicity (dead cells)": -3.14}, {"smiles": "O=[N+]([O-])c1cccc2c([N+](=O)[O-])cccc12", "cytotoxicity (dead cells)": 2.13}, {"smiles": "OC[P+](CO)(CO)CO", "cytotoxicity (dead cells)": 9.42}, {"smiles": "CC(C)(C)C(O)(CCc1ccc(Cl)cc1)Cn1cncn1", "note": "(stereo not given)", "cytotoxicity (dead cells)": 10.4}, {"smiles": "O=[N+]([O-])c1ccccc1O", "cytotoxicity (dead cells)": -14.6}, {"smiles": "ClCCOCOCCCl", "cytotoxicity (dead cells)": -10.5}, {"smiles": "ClC=CCl", "cytotoxicity (dead cells)": -9.25}, {"smiles": "CCCCC(=O)Cl", "cytotoxicity (dead cells)": -0.76}, {"smiles": "Cc1ccc(N)cc1C", "cytotoxicity (dead cells)": -19.1}, {"smiles": "OCC(Cl)CCl", "note": "(stereo not given)", "cytotoxicity (dead cells)": -4.53}, {"smiles": "CC(C)(C)OOC(=O)c1ccccc1", "cytotoxicity (dead cells)": -7.91}, {"smiles": "O=C(O)C(Cl)(Cl)Br", "cytotoxicity (dead cells)": -0.725}, {"smiles": "O=[N+]([O-])c1cccc(CCl)c1", "cytotoxicity (dead cells)": 25.6}, {"smiles": "Cl/C=C/Cl", "cytotoxicity (dead cells)": 3.94}, {"smiles": "ClC(Cl)c1ccccc1", "cytotoxicity (dead cells)": -13.4}, {"smiles": "CSSC", "cytotoxicity (dead cells)": -23.4}, {"smiles": "C=CCCC#N", "cytotoxicity (dead cells)": -2.55}, {"smiles": "c1ccc2c(c1)CCNC2", "cytotoxicity (dead cells)": -11.5}, {"smiles": "Cc1cc(N=Nc2ccccc2C)ccc1N", "cytotoxicity (dead cells)": -26}, {"smiles": "[O-][Cl+2]([O-])O", "cytotoxicity (dead cells)": 8.28}, {"smiles": "O=[N+]([O-])c1ccc2c3c(cccc13)CC2", "cytotoxicity (dead cells)": -9.63}, {"smiles": "Nc1cccc(Cl)c1", "cytotoxicity (dead cells)": -21.5}, {"smiles": "O=[N+]([O-])CCO", "cytotoxicity (dead cells)": 8.06}, {"smiles": "Oc1ccc(Cl)c(Cl)c1", "cytotoxicity (dead cells)": 20.3}, {"smiles": "ClC(Cl)(Cl)C(Cl)(Cl)Cl", "cytotoxicity (dead cells)": -4.83}, {"smiles": "O=P(OCCCl)(OCCCl)OCCCl", "cytotoxicity (dead cells)": 12.1}, {"smiles": "CCBr", "cytotoxicity (dead cells)": -15.4}, {"smiles": "ClC(Br)Br", "cytotoxicity (dead cells)": 3.22}, {"smiles": "CCOP(=S)(OCC)Oc1nc(Cl)c(Cl)cc1Cl", "cytotoxicity (dead cells)": 5.4}, {"smiles": "CCCCCc1cc(O)cc(O)c1", "cytotoxicity (dead cells)": -12}, {"smiles": "C=CC(=O)OCC(CC)CCCC", "note": "(stereo not given)", "cytotoxicity (dead cells)": 1.57}, {"smiles": "Nc1cc(Cl)ccc1Cl", "cytotoxicity (dead cells)": 8.29}, {"smiles": "Clc1ccc(C(Cl)(Cl)Cl)c(Cl)c1", "cytotoxicity (dead cells)": -3.66}, {"smiles": "BrC(Br)Br", "cytotoxicity (dead cells)": -15.3}, {"smiles": "COc1c(C(C)(C)C)cc([N+](=O)[O-])c(C)c1[N+](=O)[O-]", "cytotoxicity (dead cells)": -25.5}, {"smiles": "S=C1NCCN1", "cytotoxicity (dead cells)": -17.7}]}]}
